Assay outcomes (PubChem)
TGFb SMAD3 inh = qHTS for Inhibitors of TGF-b | HepG2 CAGA-GFP TGF-b/SMAD3 reporter, GFP fluorescence, 18 h; TGF-beta stimulated, 500 pg/mL final | Potency, µM (titrated, usually from 46.1 µM), for the others: at the highest dose activity, negative = inhibition, most hits filed as inhibitors | 410,000 tested, 1.2% active; also: % is scaled to controls: 0 for no effect and ±100 for the full control effect; nearly all actives have a fitted effect of over 65% in size
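HEPG2 CAGA-GFP reporter cells (1000/well, DMEM with 1% FBS) received compounds, then recombinant TGF-beta at 500 pg/mL final for 18 hours at 37 degrees C. Per-cell GFP summed per well was normalised to unstimulated and stimulated DMSO controls before curve fitting.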
DT40 TDP1 CPT = qHTS for Inhibitors of human tyrosyl-DNA phosphodiesterase 1 (TDP1): qHTS in cells in presence of CPT | chicken DT40 Tdp1-/-;hTDP1 cells + 20 nM CPT, ATP luminescence, 48 h | Potency, µM (titrated, usually from 46.2 µM), for inactives: at the top dose activity change, negative = growth inhibition, most hits filed as inhibitors | 420,000 tested, 12% active; also: % is scaled to controls: 0 for no effect and ±100 for the full control effect; nearly all actives have a fitted effect of over 55% in size
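Chicken DT40 Tdp1-/- cells stably complemented with human TDP1 were seeded at 400 cells/well in medium containing 20 nM camptothecin, exposed to pin-transferred compounds, and grown at 37 °C for at least 48 hr. Viability was read as ATP luminescence.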
HepG2 tox = qHTS for Inhibitors of TGF-b: Cytotox Counterscreen; HepG2 CAGA-GFP viability, ATP luminescence, 18 h; Potency, µM (top dose mostly 46.1 µM), without a hit: at the top dose activity change, negative = cytotoxicity, usual class: cytotoxic; 410,000 tested, 0.76% active; AID 588856, 2011
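CellTiter-Glo luminescence gave cytotoxicity after 18 hours at 37 degrees C. The cells were HepG2 CAGA-GFP in 1% FBS DMEM, stimulated with 500 pg/mL TGF-beta after compound addition. %Activity was normalised to no-cell wells (complete cell-killing) and DMSO (no toxicity), and curves were fitted and classified.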
ATXN2 expr inh = Primary qHTS for Inhibitors of ATXN expression; HEK-293 ATXN2-luciferase reporter, luminescence, 24 h; Potency, µM (series often up to 57 µM), for inactives: top-dose activity change, negative = inhibition, usual class: inhibitors; 360,000 tested, 0.72% active; AID 1745845, 2022; also: % is scaled to controls: 0 for no effect and ±100 for the full control effect; nearly all actives have a fitted effect of over 55% in size
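ATXN2-luciferase reporter cells (luciferase flanked by upstream and downstream ATXN2 gene portions) were treated 24 h at 37 °C with compounds at up to 57 uM. SteadyGlo luminescence gave expression; GF-AFC fluorescence gave viability.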
DT40 TDP1 no CPT = qHTS for Inhibitors of human tyrosyl-DNA phosphodiesterase 1 (TDP1): qHTS in cells in absence of CPT; DT40 Tdp1-/- hTDP1 cells, no CPT, ATP luminescence, 48 h; 420,000 tested, 15% active; AID 686978, 2013; Potency, µM (doses to about 46.2 µM), for inactives: top-dose activity change, negative = growth inhibition, actives largely listed as inhibitors; also: % is scaled to controls: 0 for no effect and ±100 for the full control effect; nearly all actives have a fitted effect of over 55% in size
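Chicken DT40 Tdp1-/- cells stably complemented with human TDP1 were seeded at 400 cells/well with DMSO in place of 20 nM camptothecin. After compound pinning, cells grew at least 48 hr at 37 °C; viability read by CellTiter-Glo luminescence.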
ATXN viability = Viability Counterscreen for Primary qHTS for Inhibitors of ATXN expression; S2 cells (HEK-293 line with an ATXN2-luciferase reporter) viability, CellTiter-Fluor protease fluorescence, 24 h; Potency, µM (doses to about 56.7 µM), usual class: cytotoxic; 400,000 tested, 0.49% active; also: nearly all actives have a fitted effect of over 40% in size
* = called active by the depositor; i = inactive; ? = inconclusive; / = no result given; [ ] = remark or other dose. In the library only some 17% were active in any assay of this set; here they are far more common. Calls follow the shape of the dose curve; as a rule, active = well fitted curve in the direction sought with a large enough effect; inconclusive = small, poorly fitted or top-dose-only effect, or another doubt; inactive = no such curve, though single readings can be large; an effect the other way counts as inactive or inconclusive. Potency is read from the fitted curve at half-maximal effect.

SMILES	TGFb SMAD3 inh	DT40 TDP1 CPT	HepG2 tox	ATXN2 expr inh	DT40 TDP1 no CPT	ATXN viability
Cc1cccc(Nc2nc(N)c([N+](=O)[O-])c(N3CCN(C)CC3)n2)c1	31.2%	?	1.0%	-10.2%	?	i
CC1CCc2sc(C(=O)N3CCN(c4ncccn4)CC3)cc2C1 (centres undefined)	-6.3%	?	-11.6%	15.3%	?	i
CC1N=C(SCC(=O)c2ccc(F)cc2)N2C(C)N=C(SCC(=O)c3ccc(F)cc3)N12 (centres undefined)	1.8%	4.11µM*	-5.2%	/	4.11µM*	i
CCOC(=O)Cc1ccc(NC(=O)NCc2cccn2Cc2ccccc2)cc1	-12.8%	13µM*	-22.9%	1.3%	20.6µM*	i
O=C(Nc1ccc(Br)cc1F)c1cc2nc(-c3ccco3)cc(C(F)(F)Cl)n2n1	-4.3%	-13.0%	-3.3%	3.7%	-10.4%	i
N#CC(C#N)=c1ccc2c(c1)NC1(CCCCC1)N=2	?	11.6µM*	-58.4%	?	10.3µM*	/
COc1ccc(/C=C(/C#N)c2nc(-c3ccc(-c4ccccc4)cc3)cs2)cc1	?	?	0.3%	-7.0%	?	i
O=C(Cn1ncc2c3ccccc3n(Cc3ccccc3)c2c1=O)NCc1ccccc1	-9.5%	0.1%	-0.7%	15.2%	?	i
COc1cc(C(=O)Nc2cc(-c3ccccc3)[nH]n2)cc(OC)c1OC	13.7%	?	0.1%	1.0%	?	i
O=C(N/N=C/c1ccc([N+](=O)[O-])cc1)c1cc(C2CC2)nc2ccccc12	-20.0%	9.2µM*	-72.4%	?	7.31µM*	?
CC(=O)N1CCc2cc(S(=O)(=O)CCC(=O)N3CCN(c4cc(C)ccc4C)CC3)ccc21	-1.2%	?	-0.8%	3.5%	20.6µM*	i
Clc1cccc(-c2nc3c4ccccc4ccn3c2Cc2ccccc2)c1	-19.1%	?	-5.6%	15.5%	?	i
CN(C)c1ncnc2ccc(-c3cccnc3)cc12	/	11.6µM*	/	/	23.1µM*	/
COc1ccc(N2CCN(c3oc(/C=C/c4ccc(F)cc4)nc3C#N)CC2)cc1	/	-2.3%	-18.5%	/	7.7%	/
O=C(Nc1ccc(Cl)cc1)c1cc(S(=O)(=O)NC2CCCCCC2)ccc1F	8.91µM*	?	-88.0%	/	?	/
CCOc1ccc(NC(=O)CN(C)C(=O)c2cccc3ccccc23)cc1OCC	-3.2%	-1.5%	-17.7%	6.4%	?	i
CCN1CCN(c2nnc(-n3cccc3C(=O)NCc3ccccc3OC)s2)CC1	-18.8%	16.4µM*	2.4%	/	?	/
CCN(CC)C(=O)c1sc2c(c1C)c(=O)n(-c1ccccc1)c(=O)n2CC(=O)N(CC)c1cccc(C)c1	-0.6%	?	-11.2%	6.2%	-19.4%	i
COC(=O)CN(c1cc(Cl)ccc1OC)S(=O)(=O)c1ccc(C)cc1	6.3%	?	-39.3%	-19.8%	18.4µM*	i
CCCn1cc2c(c1-c1ccc(C)cc1)c(=O)n(C)c(=O)n2C	-6.9%	?	-2.2%	-21.5%	20.6µM*	i
Cc1ccc(NS(=O)(=O)c2c(C(=O)N3CCC(C)CC3)c(C)n(C)c2C)cc1Cl	-23.7%	?	-5.2%	/	?	/
Cc1ccc(OCC(=O)Nc2ccc(-c3nc4ncccc4o3)cc2)c(C)c1	-4.3%	?	-21.4%	-11.3%	?	i
CCC(O)c1nc2ccccc2n1Cc1cccc(Cl)c1 (centres undefined)	-29.0%	?	-25.0%	/	18.4µM*	/
O=c1c2ccccc2nc(SCc2ccc([N+](=O)[O-])cc2)n1CCCO	-16.6%	10.3µM*	0.2%	1.2%	6.51µM*	i
CCCOC(=O)c1ccc(OCC(O)Cn2c(C)nc3ccccc32)cc1 (centres undefined)	-11.0%	2.59µM*	3.8%	-16.7%	2.59µM*	?
SMILES	TGFb SMAD3 inh	DT40 TDP1 CPT	HepG2 tox	ATXN2 expr inh	DT40 TDP1 no CPT	ATXN viability
COc1ccccc1N(C)C	4.3%	-2.0%	-32.2%	/	3.3%	/
CCOC(=O)c1ccc(NC(=O)c2nc(SC)ncc2Cl)cc1	-1.6%	-14.3%	-4.8%	3.0%	12.0%	i
COc1ccccc1CCNC(=O)c1ccc(NC(=O)CC2SC(N3CCCCC3)=NC2=O)cc1 (centres undefined)	6.6%	-18.3%	-5.3%	/	?	i
CC1(C)Cc2cccc(OCC(=O)OCC(=O)Nc3cccc(S(N)(=O)=O)c3)c2O1	5.6%	4.9%	30.6%	/	1.1%	i
Cc1nn(C(C)C(=O)N2CCN(c3ccc(Cl)cc3)CC2)c(=O)c2cc3occc3n12 (centres undefined)	?	?	-31.0%	?	16.4µM*	?
C[C@H](O)[C@@H]1C(=O)N2CCc3ccc(N4CCN(C)CC4)cc3[C@@H]2C[C@@H]1N(C)C(=O)c1ccc(C#N)cc1	4.0%	-3.5%	-5.1%	0.5%	-15.1%	i
CC(=O)NCCNC(=O)c1ccc(Cn2c(=O)[nH]c3ccsc3c2=O)cc1	0.0%	43.9%	18.5%	3.9%	7.0%	i
CC(=O)Nc1cc(C(=O)N2CC3(C)CC2CC(C)(C)C3)cc2ncn(CCc3ccccn3)c12 (centres undefined)	/	?	/	/	23.1µM*	i
CC(C)=CCC[C@H](C)C[C@@H]1Cc2[nH][nH]c(=O)c2[C@H](c2ccc(Cl)cc2)O1	/	?	/	-0.5%	?	?
CCCCN1C(=O)/C(=C2\SC(N3CCCCC3)=NC2=O)c2ccccc21	0.0%	23.1µM*	-22.0%	45.8%	?	i
COc1ccc(-n2cc(-c3ccccc3)[nH]c2=S)cc1	-1.4%	13µM*	-8.5%	47.2%	16.4µM*	i
CCC(C)(C(=O)NC1CCCC1)N(Cc1ccco1)C(=O)c1ccc2c(c1)OCO2 (centres undefined)	8.9%	9.2µM*	9.0%	-11.1%	7.31µM*	i
CCC/C=C1/CCCOC(C(=O)NCCOC)(C(F)(F)F)C1 (centres undefined)	-7.2%	/	-8.4%	/	/	/
O=C(NCCc1ccccc1)C1CCC(CNS(=O)(=O)c2ccccc2)CC1 (centres undefined)	-5.2%	-29.1%	-9.1%	-4.6%	14.6%	i
COc1ccc(CNC(=O)COC(=O)c2ccc(OCC3CCCO3)cc2)cc1 (centres undefined)	-0.1%	?	-8.6%	/	?	/
